# The panel holds about 83,000 compounds, 20% with a hit somewhere; the sample as a whole holds those more often.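 Compound tested at a single concentration for 48 hours in 96-well plates; a percent growth value below 10 was scored as active.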 A number with no mark means an inactive call. Active and inactive are the calls of the source.
# How the values were obtained:
# Assay in all cases: NCI-60 one-dose screen, 48 h (100 = growth as untreated, 0 = no growth, -100 = all killed)
# Conditions in all cases: 10 µM unless noted
# [1] = system: SK-MEL-2 melanoma
# [2] = system: EKVX NSCLC
# [3] = system: SN12C renal
# [4] = system: UO-31 renal
# [5] = system: TK-10 renal
# [6] = system: ACHN renal
# [7] = system: CAKI-1 renal
# [8] = system: A498 renal
# [9] = system: CCRF-CEM leukemia
# [10] = system: MOLT-4 leukemia
SMILES,growth [1],growth [2] [%],growth [3],growth [4],growth [5],growth [6],growth [7],growth [8],growth [9],growth [10]
Fc1cc(-c2cnc3nonc3n2)c(Cl)cc1Cl,102%,102,91.8%,-28.3% (active),72.4%,18.1%,85%,95.7%,-12.7% (active),20.2%
CCN1C(=O)N(CC)C2C1NN=c1s/c(=C\c3ccco3)c(=O)n12 (stereo not given),30%,36.3,47.5%,60%,57.6%,54.9%,46%,21.5%,10%,31.7%
COc1ccc(-n2c(COc3ccc(F)cc3)n[nH]c2=S)cc1,33.1%,107,84.4%,107%,101%,99.7%,104%,108%,143%,114%
COc1cc(C)c(Cl)cc1C1=NN(c2ccc(S(N)(=O)=O)cc2)C(/C=C/c2ccccc2)C1 (stereo not given),74.6%,49.3,20.6%,44.9%,46%,15%,59.5%,64.4%,54.5%,49.9%
Nc1nc(NC2CC2)cc(-c2cccc(Cl)c2Cl)n1,14.3%,71.9,59.6%,71.7%,87.3%,75.1%,58.5%,47.7%,62.3%,28.4%
CCCCCCCCCCCC1=NC(C)(C)CN1CC(C)O (stereo not given),63.4%,68.8,69.8%,47.6%,91.7%,80.2%,69.8%,99.8%,25.5%,25.4%
CCN(CC)CCNC(=O)n1cc(-c2ccncc2)c(-c2ccc(Cl)c(OC)c2)n1,96.1%,61.8,90.7%,69.2%,26.9%,77.6%,99.7%,95.5%,98.3%,82%
CCN1C(=O)/C(=C/N2N=C(c3ccc(Cl)cc3)CC2c2ccc(OC)cc2)SC1=S (stereo not given),84.4%,93.6,86.2%,71.1%,102%,94.1%,91.6%,64.4%,100%,73.4%
COc1ccc(-c2cc(-c3ccc(OC)cc3)c3sc(=O)[nH]c3n2)cc1,103%,86.6,73.7%,53.4%,89.8%,93.7%,76.8%,-1.41% (active),108%,92.9%
Cc1c2c(cc3c1[nH]c1ccccc13)C=NCC2,109%,80,90.8%,80%,113%,96.9%,92.9%,71.7%,75.9%,83.3%
CCCCCCCC/C=C/CCCCCCCC1=NC(C)(C)CN1C(C)C,-63.9% (active),10.6,16.8%,-17.4% (active),-14.8% (active),-78.3% (active),31.2%,65.7%,-43.4% (active),-63.2% (active)
S=C(S)Oc1cccc2cccnc12,105%,115,89.8%,62.2%,100%,96.2%,91.7%,105%,103%,83.6%
Cc1nn(-c2cccc(Cl)c2)c(C)c1N=Nc1ccc(Br)cc1,102%,87.5,94.4%,86.5%,90.1%,92%,86.7%,83%,97.3%,98.9%
Cc1c(C(=O)Nc2ccccc2F)sc2c(=O)[nH]cnc12,53.9%,91,96.2%,74.6%,90.8%,102%,74.7%,99.6%,90.4%,82%
COc1ccc(CC2c3cc(OC)c(OC)cc3CC[N+]2(C)CCC(=O)OCCCCCOC(=O)CC[N+]2(C)CCc3cc(OC)c(OC)cc3C2Cc2ccc(OC)c(OC)c2)cc1OC (stereo not given),98.7%,101,81.2%,66.2%,124%,97.1%,87.4%,66%,94.1%,80.4%
Cc1cc(-c2ccc(N=Nc3c(S(=O)(=O)O)cc4cc(S(=O)(=O)O)cc(O)c4c3O)c(C)c2)ccc1N=Nc1c(S(=O)(=O)O)cc2cc(S(=O)(=O)O)cc(O)c2c1O,90.6%,79.6,116%,73.9%,115%,101%,78.1%,122%,102%,127%
NS(=O)(=O)c1ccc(CCn2c(SCC(=O)N/N=C/c3cccnc3)nc3ccccc3c2=O)cc1,92%,96,110%,83.6%,109%,102%,95.6%,85.5%,60.3%,68.8%
COc1cc(C2CC(c3ccccc3)=NN2C=O)ccc1Oc1nc2c(c(=O)n(C)c(=O)n2C)n1C (stereo not given),101%,74.1,49%,62.4%,110%,86.9%,79.4%,81.3%,77.9%,62.2%
CCc1onc(-c2ccc(OC)cc2)c1-c1ccccc1OCCN(CC)CC,94.9%,85.2,91.4%,56.8%,92.2%,92.9%,82.4%,63.3%,75.6%,87.2%
CSC1=N/C(=C\c2cccc(OCc3ccc(Cl)cc3)c2)C(=O)N1,87.9%,75.5,80.9%,67.2%,78.9%,87.1%,80.6%,62.1%,98.3%,90.5%
C#CCNc1nc(NCCNC(=O)CCl)nc(N(C)CCCCc2ccccc2)n1,98.9%,102,77.1%,82.4%,97.7%,100%,95.2%,99.2%,23.8%,43.3%
COc1ccc(-c2cnnn2-c2nonc2-n2cccc2)cc1,54.6%,55.6,43.9%,44.2%,63.7%,48.2%,45.5%,-4.22% (active),14.1%,5.61% (active)
O=C(/C=C/c1ccc(F)cc1)N1CCN(C(=O)/C=C/c2ccc(C(F)(F)F)cc2)CC1,118%,93.1,106%,89.7%,105%,115%,97.3%,130%,103%,115%
COc1ccc(-c2nc3ccccc3n3cccc23)cc1,111%,97.2,95.1%,45.7%,138%,105%,85.5%,99.4%,89.9%,101%
CC(=O)OC[C@H]1O[C@@H](n2c(=O)cc(N)[nH]c2=O)C(OC(C)=O)[C@@H]1OC(C)=O (stereo not given in full),105%,104,103%,78.6%,97.8%,101%,88.8%,98.1%,111%,108%
C=C1C(=O)O[C@H]2[C@H]1CC/C(COC(=O)NCc1cn(C)c3ccccc13)=C\CC[C@@]1(C)O[C@@H]21,-2.82% (active),29.6,2.93% (active),-88.3% (active),-47.8% (active),-36.2% (active),-18.7% (active),63.4%,-13.3% (active),-15.4% (active)
CN(C)c1nc(-c2cccs2)n2nc(-c3ccco3)cc2n1,92.9%,80.1,92%,57.9%,103%,96.9%,85.5%,74.1%,93.9%,97%
